Results from PubChem BioAssay (EPA / NIEHS).
Calls of active or inactive are those of the source. How the source made its calls: active means hit-call score of the fitted dose curve at least 0.9, where 1 is the maximum; inactive means score below 0.9.

Read-out: ATP-citrate lyase (ACLY), ACLY (gene 47)
Assay: LTEA_HepaRG_ACLY: Life Technologies and Expression Analysis (LTEA) Assay for ATP-citrate lyase (ACLY) using HepaRG (AID 2283466)
Details: mRNA level, 48 h; actives raise or lower the signal
Outline: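 ACLY mRNA quantified by qRT-PCR on Fluidigm arrays against three housekeeping genes, after 48 h chemical treatment of HepaRG cells (top concentration 100 uM, half-log steps, 0.5% DMSO vehicle). Up- or down-regulation fitted relative to DMSO.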

| Structure (SMILES) | outcome | AC50 |
| --- | --- | --- |
| Cc1nc(C)nc(N2C[C@@H](C)N(c3ccnc([C@@H](C)O)n3)[C@@H](C)C2)n1 | inactive |  |
| O=C(O)Cc1ccccc1Nc1c(Cl)cccc1Cl | inactive |  |
| NCCO | inactive |  |
| COc1ccc(S(=O)(=O)N2C(=O)[C@@](c3ccccc3OC)(N3C[C@H](O)C[C@H]3C(=O)N(C)C)c3cc(Cl)ccc32)c(OC)c1 |  | 90.5 µM (active) |
| O=C(O)CCCCC(=O)O | inactive |  |
| Cc1ccc(C)c(O)c1C | inactive |  |
| Cc1ccc(C(C)C)c(O)c1 | inactive |  |
| Nc1nc(N)c2nc(CNc3ccc(C(=O)N[C@@H](CCC(=O)O)C(=O)O)cc3)cnc2n1 | inactive |  |
| CN1CCCC1=O | inactive |  |
| Oc1ccc2ccccc2c1N=Nc1ccccc1 | inactive |  |
| CN1CCN(Cc2cc(-c3ccc4[nH]c(=O)oc4c3)co2)[C@@H](c2ccc(F)cc2)C1 | inactive |  |
| CCCCC(CC)COC(=O)CC(C(=O)OCC(CC)CCCC)S(=O)(=O)O (stereo not drawn) |  | 90.7 µM (active) |
| NS(=O)(=O)c1cc2c(cc1Cl)NCNS2(=O)=O | inactive |  |
| CC(=O)C(C)=CC1C(C)=CCCC1(C)C (stereo not drawn) | inactive |  |
| CCNc1cccc(C)c1 | inactive |  |
| Cc1cccc([N+](=O)[O-])c1C | inactive |  |
| NCC1(Cc2noc(=O)[nH]2)CCCCC1 | inactive |  |
| Cc1oc(-c2ccccc2)nc1CCOc1cccc2c1ccn2CCC(=O)O |  | 38.7 µM (active) |
| COc1ccc(C)cc1N | inactive |  |
| CCOC(=O)CCC(=O)OCC | inactive |  |
| Cc1cc(NC(=O)C(=O)O)cc(C)c1Oc1ccc(O)c2c1CCC2 | inactive |  |
| O=c1[nH]cc(F)c(=O)[nH]1 | inactive |  |
| CC(=O)OCCOCCOCCOC(C)=O | inactive |  |
| CCCCCCC(=O)OCC | inactive |  |
| CC(C)c1ccc(C(=O)N=C(N)N)cc1S(C)(=O)=O | inactive |  |
| CC1(C)NC(=O)NC1=O | inactive |  |
| Nc1ccc(S(=O)(=O)c2ccc(N)cc2)cc1 | inactive |  |
| C[C@]12C=CC(=O)C=C1CC[C@@H]1[C@@H]2C(=O)C[C@@]2(C)[C@H]1CC[C@]2(O)C(=O)CO | inactive |  |
| CCCCCCCCCCO | inactive |  |

Read-out: Peroxisomal acyl-coenzyme A oxidase 1 (ACOX1) gene, ACOX1 (gene 51)
Assay: LTEA_HepaRG_ACOX1: Life Technologies and Expression Analysis (LTEA) Assay for Peroxisomal acyl-coenzyme A oxidase 1 (ACOX1) gene using HepaRG (AID 2283467)
Details: mRNA level, 48 h; actives raise or lower the signal
Outline: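 ACOX1 transcript levels were quantified by TaqMan qRT-PCR against three housekeeping genes after 48 h chemical exposure of differentiated human HepaRG cells. Exposure used eight half-log steps topping at 100 uM, 0.5% DMSO vehicle, in duplicate. Bidirectional curve fits were made relative to DMSO.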

| Structure (SMILES) | outcome | AC50 |
| --- | --- | --- |
| Cc1nc(C)nc(N2C[C@@H](C)N(c3ccnc([C@@H](C)O)n3)[C@@H](C)C2)n1 | inactive |  |
| O=C(O)Cc1ccccc1Nc1c(Cl)cccc1Cl | inactive |  |
| NCCO | inactive |  |
| COc1ccc(S(=O)(=O)N2C(=O)[C@@](c3ccccc3OC)(N3C[C@H](O)C[C@H]3C(=O)N(C)C)c3cc(Cl)ccc32)c(OC)c1 |  | 17.6 µM (active) |
| O=C(O)CCCCC(=O)O | inactive |  |
| Cc1ccc(C)c(O)c1C | inactive |  |
| Cc1ccc(C(C)C)c(O)c1 | inactive |  |
| Nc1nc(N)c2nc(CNc3ccc(C(=O)N[C@@H](CCC(=O)O)C(=O)O)cc3)cnc2n1 | inactive |  |
| CN1CCCC1=O | inactive |  |
| Oc1ccc2ccccc2c1N=Nc1ccccc1 |  | 11.1 µM (active) |
| CN1CCN(Cc2cc(-c3ccc4[nH]c(=O)oc4c3)co2)[C@@H](c2ccc(F)cc2)C1 | inactive |  |
| CCCCC(CC)COC(=O)CC(C(=O)OCC(CC)CCCC)S(=O)(=O)O (stereo not drawn) |  | 79.9 µM (active) |
| NS(=O)(=O)c1cc2c(cc1Cl)NCNS2(=O)=O | inactive |  |
| CC(=O)C(C)=CC1C(C)=CCCC1(C)C (stereo not drawn) | inactive |  |
| CCNc1cccc(C)c1 | inactive |  |
| Cc1cccc([N+](=O)[O-])c1C | inactive |  |
| NCC1(Cc2noc(=O)[nH]2)CCCCC1 | inactive |  |
| Cc1oc(-c2ccccc2)nc1CCOc1cccc2c1ccn2CCC(=O)O |  | 0.106 µM (active) |
| COc1ccc(C)cc1N | inactive |  |
| CCOC(=O)CCC(=O)OCC | inactive |  |
| Cc1cc(NC(=O)C(=O)O)cc(C)c1Oc1ccc(O)c2c1CCC2 | inactive |  |
| O=c1[nH]cc(F)c(=O)[nH]1 | inactive |  |
| CC(=O)OCCOCCOCCOC(C)=O | inactive |  |
| CCCCCCC(=O)OCC | inactive |  |
| CC(C)c1ccc(C(=O)N=C(N)N)cc1S(C)(=O)=O |  | 7.39 µM (active) |
| CC1(C)NC(=O)NC1=O | inactive |  |
| Nc1ccc(S(=O)(=O)c2ccc(N)cc2)cc1 | inactive |  |
| C[C@]12C=CC(=O)C=C1CC[C@@H]1[C@@H]2C(=O)C[C@@]2(C)[C@H]1CC[C@]2(O)C(=O)CO | inactive |  |
| CCCCCCCCCCO | inactive |  |
